“And” between values parts separate entries of the source, which are not always exact repeats. Equal entries are not always repeated. Hit rate of the full screen: of about 5,500 compounds, about 2,000 (36%) were called active. Roughly 18% stayed inconclusive and do not appear here. Cut-off read from the data, not from the text of the source: active = normalized growth mostly below about 0.91 (no sharp cut-off); inconclusive = no clear call, values can overlap the other calls; inactive = mostly above about 0.92. Some of the results follow.
Assay: chemical genetic growth profiling, strain panel (AID 1159580);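 note: tested at 20 µM; growth read once vehicle control cultures reached saturation at 30 °C; 1 = growth at the plate median or of vehicle wells; lower values mean less growth of the strain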
Conditions: S. cerevisiae deletion strains, growth OD
[1] = locus YAL013W, strain DEP1, stronger effect = lower value
[2] = locus YGR078C, strain PAC10, stronger effect = lower value
[3] = locus YJR075W, strain HOC1, stronger effect = lower value
[4] = locus YMR307W, strain GAS1, stronger effect = lower value
[5] = locus YPL055C, strain LGE1, stronger effect = lower value
[6] = locus YPL241C, strain CIN2, stronger effect = lower value
[7] = locus YAL040C, strain CLN3, stronger effect = lower value
[8] = locus YDR363W, strain ESC2, stronger effect = lower value
[9] = locus YER002W, strain NOP16, stronger effect = lower value
[10] = locus YNL153C, strain GIM3, stronger effect = lower value
[11] = locus YNL175C, strain NOP13, stronger effect = lower value
[12] = locus YNL197C, strain WHI3, stronger effect = lower value
[13] = locus YNL224C, strain SQS1, stronger effect = lower value
[14] = locus YOR083W, strain WHI5 (second series), stronger effect = lower value

Measured: normalized growth

CC1(C)O[C@@H]2CC3C4C[C@H](F)C5=CC(=O)C=C[C@]5(C)[C@@]4(F)[C@@H](O)C[C@]3(C)[C@]2(C(=O)CO)O1 (stereo not given in full)
inactive: [1] 1 | locus YAL021C, strain ccr4, stronger effect = lower value 1.01 | locus YAL026C, strain drs2, stronger effect = lower value 1 | locus YAL030W, strain snc1, stronger effect = lower value 1.01 | locus YBL061C, strain skt5, stronger effect = lower value 1.01 | locus YBR009C, strain hhf1, stronger effect = lower value 1.01 | locus YBR021W, strain FUR4, stronger effect = lower value 0.995 | locus YBR023C, strain chs3, stronger effect = lower value 1.03 | locus YBR171W, strain sec66, stronger effect = lower value 1.02 | locus YBR229C, strain ROT2, stronger effect = lower value 0.999 | locus YBR231C, strain swc5, stronger effect = lower value 1.01 | locus YBR279W, strain paf1, stronger effect = lower value 1.05 | locus YCL011C, strain gbp2, stronger effect = lower value 1.03 | locus YCL016C, strain dcc1, stronger effect = lower value 1.02 | locus YCL029C, strain bik1, stronger effect = lower value 1.01 | locus YCL061C, strain MRC1, stronger effect = lower value 1.03 | locus YCL069W, strain vba3, stronger effect = lower value 1.02 | locus YCR088W, strain abp1, stronger effect = lower value 1.01 | locus YDL005C, strain med2, stronger effect = lower value 1.02 | locus YDL035C, strain GPR1, stronger effect = lower value 0.982 | locus YDL040C, strain nat1, stronger effect = lower value 1.01 | locus YDL074C, strain BRE1, stronger effect = lower value 1 | locus YDL101C, strain DUN1, stronger effect = lower value 1.01 | locus YDL185W, strain tfp1, stronger effect = lower value 1.01 | locus YDL192W, strain arf1, stronger effect = lower value 1.01 | locus YDR001C, strain nth1, stronger effect = lower value 1.02 | locus YDR069C, strain doa4, stronger effect = lower value 1 | locus YDR101C, strain arx1, stronger effect = lower value 0.988 | locus YDR137W, strain rgp1, stronger effect = lower value 1.02 | locus YDR159W, strain sac3, stronger effect = lower value 0.973 | locus YDR162C, strain NBP2, stronger effect = lower value 0.993 | locus YDR195W, strain ref2 1.01 | locus YDR297W, strain sur2, stronger effect = lower value 1.01 | locus YDR318W, strain mcm21, stronger effect = lower value 1.02 | locus YDR334W, strain swr1, stronger effect = lower value 1.01 | locus YDR335W, strain msn5, stronger effect = lower value 1.02 | locus YDR388W, stronger effect = lower value 1.01 | locus YDR392W, strain spt3, stronger effect = lower value 0.975 | locus YDR502C, strain sam2, stronger effect = lower value 1.01 | locus YEL003W, strain gim4, stronger effect = lower value 1 | locus YEL037C, strain rad23, stronger effect = lower value 1.01 | locus YEL061C, strain CIN8 (second series), stronger effect = lower value 1.02 | locus YEL061C, strain CIN8, stronger effect = lower value 0.992 | locus YER015W, strain faa2, stronger effect = lower value 1.01 | locus YER016W, strain bim1, stronger effect = lower value 1.01 | locus YER110C, stronger effect = lower value 1.02 | locus YER111C, strain swi4, stronger effect = lower value 1.01 | locus YER155C, strain BEM2 (second series), stronger effect = lower value 1.02 | locus YER155C, strain BEM2, stronger effect = lower value 0.997 | locus YER167W, strain BCK2, stronger effect = lower value 1 | locus YFR010W, strain ubp6, stronger effect = lower value 1.01 | locus YGL078C, strain dbp3, stronger effect = lower value 1.02 | locus YGL086W, strain mad1, stronger effect = lower value 0.992 | locus YGL167C, strain pmr1, stronger effect = lower value 1.01 | locus YGL173C, strain kem1, stronger effect = lower value 1.01 | locus YGL227W, strain vid30, stronger effect = lower value 1.02 | locus YGL240W, strain doc1, stronger effect = lower value 0.997 | locus YGL248W, strain PDE1, stronger effect = lower value 1.01 | locus YGL253W, strain hxk2, stronger effect = lower value 1.01 | [2] 0.994 | locus YGR135W, strain pre9, stronger effect = lower value 1.07 | locus YGR252W, strain gcn5, stronger effect = lower value 1.07 | locus YHR013C, strain ard1, stronger effect = lower value 1.05 | locus YHR027C, strain rpn1, stronger effect = lower value 1.01 | locus YHR030C, strain SLT2, stronger effect = lower value 0.99 and 0.972 | locus YHR079C, strain IRE1 (second series), stronger effect = lower value 1.01 | locus YHR079C, strain IRE1, stronger effect = lower value 0.969 | locus YHR094C, strain hxt1, stronger effect = lower value 1.02 | locus YHR129C, strain ARP1, stronger effect = lower value 0.997 | locus YHR142W, strain chs7, stronger effect = lower value 1.03 | locus YHR200W, strain rpn10, stronger effect = lower value 1.02 | locus YIL066C, strain RNR3, stronger effect = lower value 0.993 | locus YIL073C, strain SPO22, stronger effect = lower value 1.02 | locus YIL125W, strain kgd1, stronger effect = lower value 1.01 | locus YIR030C, strain dcg1, stronger effect = lower value 1.02 | locus YJL092W, strain hpr5, stronger effect = lower value 1.02 | locus YJL095W, strain BCK1 (second series), stronger effect = lower value 1.02 | locus YJL095W, strain BCK1, stronger effect = lower value 1.01 and 0.978 | locus YJL115W, strain asf1, stronger effect = lower value 1.01 | locus YJL129C, strain trk1, stronger effect = lower value 1.02 | locus YJL134W, strain LCB3, stronger effect = lower value 1 | locus YJL154C, strain vps35, stronger effect = lower value 1.01 | locus YJL164C, strain tpk1, stronger effect = lower value 1.01 | locus YJL166W, strain qcr8, stronger effect = lower value 1.03 | locus YJL168C, strain set2, stronger effect = lower value 1.02 | locus YJL187C, strain SWE1 (second series), stronger effect = lower value 0.999 | locus YJL187C, strain SWE1, stronger effect = lower value 1.01 | locus YJR043C, strain POL32, stronger effect = lower value 0.988 | locus YJR066W, strain TOR1, stronger effect = lower value 0.952 | [3] 0.994 | locus YKL009W, strain mrt4, stronger effect = lower value 0.996 | locus YKL068W, stronger effect = lower value 1.01 | locus YKL085W, strain MDH1 (second series), stronger effect = lower value 1.01 | locus YKL085W, strain MDH1, stronger effect = lower value 1.01 | locus YKL160W, strain elf1, stronger effect = lower value 1.03 | locus YKL190W, strain CNB1, stronger effect = lower value 0.994 | locus YKR001C, strain vps1, stronger effect = lower value 1 | locus YKR026C, strain gcn3, stronger effect = lower value 1.01 | locus YKR091W, strain srl3, stronger effect = lower value 1.01 | locus YLL001W, strain dnm1, stronger effect = lower value 1.01 | locus YLL026W, stronger effect = lower value 1.01 | locus YLL041C, strain sdh2, stronger effect = lower value 1.01 | locus YLR027C, strain aat2, stronger effect = lower value 1.01 | locus YLR039C, strain RIC1, stronger effect = lower value 1.05 | locus YLR058C, strain SHM2, stronger effect = lower value 1.01 | locus YLR102C, strain apc9, stronger effect = lower value 1.02 | locus YLR113W, strain HOG1, stronger effect = lower value 0.994 | locus YLR221C, strain rsa3, stronger effect = lower value 1.02 | locus YLR258W, strain gsy2, stronger effect = lower value 1.01 | locus YLR262C, strain YPT6 (second series), stronger effect = lower value 1.04 | locus YLR262C, strain YPT6, stronger effect = lower value 0.968 | locus YLR268W, strain sec22, stronger effect = lower value 1.01 | locus YLR320W, strain mms22, stronger effect = lower value 1.04 | locus YLR330W, strain CHS5, stronger effect = lower value 1 | locus YLR342W, strain FKS1 (second series), stronger effect = lower value 1.01 | locus YLR342W, strain FKS1, stronger effect = lower value 1.02 | locus YLR357W, strain rsc2, stronger effect = lower value 1.01 | locus YLR370C, strain arc18, stronger effect = lower value 1.01 | locus YLR371W, strain rom2, stronger effect = lower value 1.01 | locus YLR384C, strain iki3, stronger effect = lower value 1.02 | locus YLR418C, strain cdc73, stronger effect = lower value 1.03 | locus YML016C, strain PPZ1, stronger effect = lower value 0.998 | locus YML032C, strain rad52, stronger effect = lower value 1.01 | locus YML120C, strain ndi1, stronger effect = lower value 1.03 | locus YML124C, strain tub3, stronger effect = lower value 1.01 | locus YMR058W, strain fet3, stronger effect = lower value 1.01 | locus YMR078C, strain ctf18, stronger effect = lower value 1.01 | locus YMR125W, strain sto1, stronger effect = lower value 1.03 | locus YMR129W, stronger effect = lower value 1.01 | locus YMR205C, strain PFK2, stronger effect = lower value 1.01 | locus YMR223W, strain ubp8, stronger effect = lower value 1.04 | locus YMR231W, strain pep5, stronger effect = lower value 1.01 | [4] 0.967 | locus YNL067W, strain RPL9B, stronger effect = lower value 0.993 | locus YNL071W, strain lat1, stronger effect = lower value 1.02 | locus YNL128W, strain TEP1, stronger effect = lower value 1.01 | locus YNL183C, strain NPR1, stronger effect = lower value 0.975 | locus YNL209W, strain ssb2, stronger effect = lower value 1.02 | locus YNL233W, strain BNI4, stronger effect = lower value 1 | locus YNL248C, strain rpa49, stronger effect = lower value 1.01 | locus YNL250W, strain rad50, stronger effect = lower value 1.05 | locus YNL271C, strain bni1, stronger effect = lower value 1.02 | locus YNL298W, strain CLA4, stronger effect = lower value 1.01 | locus YNL307C, strain MCK1, stronger effect = lower value 1.03 | locus YNL322C, strain KRE1 (second series), stronger effect = lower value 1.03 | locus YNR049C, strain mso1, stronger effect = lower value 1 | locus YNR052C, strain pop2, stronger effect = lower value 1.01 | locus YOL012C, strain htz1 0.765 | locus YOL147C, strain pex11, stronger effect = lower value 1.02 | locus YOR001W, strain rrp6, stronger effect = lower value 0.98 | locus YOR061W, strain CKA2, stronger effect = lower value 1.01 | locus YOR069W, strain VPS5, stronger effect = lower value 1 | locus YOR070C, strain gyp1, stronger effect = lower value 1.03 | locus YOR080W, strain dia2, stronger effect = lower value 1.02 | locus YOR083W, strain WHI5, stronger effect = lower value 1.04 | locus YOR106W, strain vam3, stronger effect = lower value 1.04 | locus YOR136W, strain idh2, stronger effect = lower value 1.01 | locus YOR144C, strain elg1, stronger effect = lower value 1.01 | locus YOR184W, strain ser1, stronger effect = lower value 1.02 | locus YOR231W, strain MKK1, stronger effect = lower value 0.986 | locus YOR265W, strain rbl2, stronger effect = lower value 1.01 | locus YOR270C, strain vph1, stronger effect = lower value 1.04 | locus YOR290C, strain snf2, stronger effect = lower value 0.985 | locus YOR316C, strain cot1, stronger effect = lower value 1.01 | locus YPL051W, strain arl3, stronger effect = lower value 1.01 | [5] 0.996 | locus YPL078C, strain atp4, stronger effect = lower value 1.02 | locus YPL106C, strain sse1, stronger effect = lower value 1.01 | locus YPL240C, strain hsp82, stronger effect = lower value 1.01 | [6] 1 | locus YPL256C, strain CLN2, stronger effect = lower value 0.987 | locus YPR119W, strain clb2, stronger effect = lower value 1.02 | locus YPR141C, strain kar3, stronger effect = lower value 1.01 | locus YPR163C, strain tif3, stronger effect = lower value 1.02 | locus YPR167C, strain met16, stronger effect = lower value 1.01 | strain wtn01, stronger effect = lower value 1.01

N=c1ccn2c(n1)OC1C(O)[C@@H](CO)O[C@H]12 (stereo not given in full)
inactive: [1] 0.99 | [7] 1 | [8] 0.986 | [9] 1.01 | [10] 1.02 | [11] 1 | [12] 1 | [13] 1.03 | locus YNL322C, strain KRE1, stronger effect = lower value 1 | [14] 1.03

CC(N)Cc1c[nH]c2ccc(OCc3cccs3)cc12 (stereo not given)
inactive: [1] 1 | [7] 1.02 | [8] 0.984 | [9] 1.02 | [2] 1.01 | [3] 1 | [4] 1.02 | [10] 1.02 | [11] 0.986 | [12] 1.01 | [13] 1.01 | [14] 0.981 | [5] 1 | [6] 1.01
